This passage reports INHIBITION results from ChEMBL document CHEMBL4513216, “Probing the Open Global Health Chemical Diversity Library for Multistage-Active Starting Points for Next-Generation Antimalarials” (ACS Infect Dis, 2020).

Out of some 68,000 compounds screened, about 2,700 (4%) showed an effect of 50% or more. The full list was thinned out, with strong results kept by preference.

This experiment has as its system Plasmodium berghei. Briefly: Screen against P. berghei liver stage (PbLuc), transformed with Luciferase, at 2uM. In kind it is functional, HepG2. As to conditions: tested at 2 uM.
As to `Cc1occc1C(=O)N1CC[C@@H](N2CCOCC2)[C@@H]1Cc1ccccc1`, the INHIBITION was -23.67%.
`COCCN(Cc1cnn(C)c1)C(=O)C1COc2c(cccc2OC)C1` (centres undefined): the INHIBITION was determined as 72.05%.
As to `Cc1cc(C2CCC2)nc(N2CCN(Cc3nccn3C)CC2)n1`, the INHIBITION came to 35.46%.
For the molecule `O=C1NCCN1C1CCN(Cc2nc(-c3ccc(F)cc3)no2)CC1`, the INHIBITION turned out to be 21.39%.
Take `Cc1nn(-c2ccccc2)c2c1c(C(F)F)cc(=O)n2CC(=O)O`: the INHIBITION is 13.39%.
As to `COc1ccc(C[C@H]2CN(C(=O)c3ncccn3)CC[C@@H]2OC)cc1`, the INHIBITION is given as 33.74%.
`Cc1nccn1CCC(=O)N1CCC2(CCC(=O)N(CC3CC3)C2)CC1`: the INHIBITION is reported as -63.27%.
Turning to `COc1ccc(C(=O)Nc2cc(CC(C)C)nn2C)cc1`, the INHIBITION is on record as 19.35%.
For `CCCC(N)CNS(=O)(=O)Cc1cccc(C#N)c1` (centres undefined), the INHIBITION is listed as 22.07%.
With `CCCN1CCC2(C1)c1ccccc1S(=O)(=O)N2Cc1ccccc1` (centres undefined), the INHIBITION is listed as 9.87%.
As for `CS(=O)(=O)N1CCC(NCC2(N3CCOCC3)CCCCC2)CC1`, the INHIBITION is listed as 7.67%.
As to `CCCC(=O)N1CCC(O)(Cn2c(CC)nc3ccccc3c2=O)CC1`, the INHIBITION worked out at -64.2%.
Consider `CCc1cnc(N)nc1NC(C)c1ccc(C)c(C)c1` (centres undefined), for which the INHIBITION is recorded as 35.84%.
On to `CC(C)c1nn(C)c(N(C)C)c1CNCc1ccc(N(C)C)nc1`, for which the INHIBITION is given as -4.43%.
`CC(NC(=O)COc1nc(C(C)(C)C)no1)c1ccco1` (centres undefined): the INHIBITION is 1.22%.
For `Cn1c(=O)c2c(n3ncnc13)NC(=O)CC2c1cccc(Br)c1` (centres undefined) the value was -13.28%; for `Cc1ccccc1CCC1CCCN(Cc2nnc(-c3ccco3)o2)C1` (centres undefined), 55.7%.
On to `COCc1nc(C(=O)N2CCCC2c2c(C)nn(C)c2C)cs1` (centres undefined), for which the INHIBITION turned out to be 5.1%.
Turning to `Cn1nc(Cn2cccc2)c2c1CN(Cc1ccoc1)C2`, the INHIBITION turned out to be 50.32%.
As for `COC(=O)CN(C(=O)C(C)c1c(F)cccc1F)c1cccc(C)n1` (centres undefined), the INHIBITION is recorded as -23.76%.
As to `CC(C)CN1CCCn2nc(CNC(=O)Cc3cccc(O)c3)cc2C1`, the INHIBITION is recorded as 49.95%.
For `Cc1ccc(-c2ncc(C(=O)N3CCC[C@H](N)C3)c(O)n2)cc1` the value was 63.1%.
For `Cc1ncccc1OC1(C(=O)NCCNc2ccccc2)CCNCC1`, the INHIBITION was -25.28%.
Then `Cc1cc(N2CCCC(c3nncn3C3CC3)C2)ncn1` (centres undefined), with -23.49%.
As for `O=C(c1ccsc1)N1CCN2C[C@H](OCc3cccnc3)C[C@H]2C1`, the INHIBITION was 16.22%.
For `CN(C)S(=O)(=O)N1CC[C@]2(O)CCN(c3ncccn3)C[C@@H]2C1`, the INHIBITION is listed as 13.51%.
As to `C[C@@H]1CN(CC(C)(C)N2CCCCC2)C[C@@]1(O)C1CC1`, the INHIBITION was found to be 51.31%.
As for `Cc1cnc(CN(C)C2CCN(CCCc3cnn(C)c3)C2)o1` (centres undefined), the INHIBITION is reported as 8.42%.
With `COC(=O)[C@H]1CN(C(=O)NC(C)C)CCN1C(=O)C1CCCCC1`, the INHIBITION is 16.67%.
`CN1CCN(Cc2cn3c(n2)CN(C(=O)c2cccn2C)CC3)CC1`: the INHIBITION is given as -36.65%.
Turning to `C=C(C)COc1ccccc1C(=O)NCCCc1nnn[nH]1`, the INHIBITION is listed as -24.7%.
With `Cn1cc(NC(=O)c2cc3c(s2)CCCC3)cn1`, the INHIBITION was -56.09%.
For `Cc1cnc2c(c1NCc1ccc(F)cc1)c(=O)n(C)c(=O)n2C` the value was -5.61%; for `CCn1ccnc1CNCC(c1ccc(C)s1)N1CCOCC1` (centres undefined), 76.65%.
Then `Clc1cccc(C[C@@H]2NCCC[C@@H]2Nc2ccccc2)c1`, with 33.95%; and `CC(C)S(=O)(=O)N1CCN(C(=O)c2cnn(C)c2Cl)CC1`, with 12.98%.
For the molecule `CC1(C)CC(=O)N(CC(=O)Nc2ccon2)c2ccccc21`, the INHIBITION turned out to be 40.97%.
Then `CCN(C)C[C@@H]1CN(C(=O)c2cc(C(F)(F)F)n[nH]2)C[C@@H]1CO`, with 51.9%; and `COc1cc(N2CCC3(CCN(Cc4csc(C)n4)C3)CC2)ncn1`, with 7.76%; and `CC(NC(=O)N1CCC[C@H]1CO)c1noc(-c2ccccc2)n1` (some centres undefined), with 5.28%.
Then `CS(=O)(=O)c1nccn1Cc1ccc(F)cc1Cl`, with 29.43%; and `Cc1noc([C@H]2C[C@@H]3CCN(C(=O)N(C)C)C[C@H]3O2)n1`, with -7.58%.
As to `CCN1C[C@H]2C3(CCN(C(=O)NC(C)C)CC3)CC[C@@]2(C(=O)NC)C1`, the INHIBITION came to 45.36%.
With `O=C(NCc1nc[nH]n1)c1cc(COc2cccc(F)c2)[nH]n1`, the INHIBITION amounted to 10.22%.
For `CC(=O)N1CCO[C@@H]2CN(C(=O)NCc3ccccc3)CC[C@@H]2C1` the value was 11.79%.
`CS(=O)(=O)N1CCCCC12CCCN(Cc1nccs1)C2` (centres undefined): the INHIBITION worked out at -14.74%.
As for `Cn1cnnc1C1CCCN(c2nc3ccccc3o2)C1` (centres undefined), the INHIBITION is reported as 44.25%.
As to `COc1ccccc1OC1(C(=O)O)CCN(c2ncnc(C)c2C)CC1`, the INHIBITION is given as 60.13%.
Turning to `Cc1cnn(C2CN(CCOc3ccc(C#N)cc3)C2)c1`, the INHIBITION worked out at -22.06%.
Take `Cc1ccc(Oc2ncccc2C(=O)N(C)CCCN(C)C)c(C)c1`: the INHIBITION was 32.85%.
For `Cc1ccc(N2CCC(C(=O)O)(n3ccc(C(C)C)n3)CC2)nn1` the value was -12.36%; for `COCCN1CCN(c2ccc(CN(C)C)cn2)CC1`, -0.85%.
On to `C[S+]([O-])c1nncn1CC(=O)c1ccc2c(c1)CCC2` (centres undefined), for which the INHIBITION is 61.82%.
`COc1cnc(N2C[C@H](CO)C[C@H](CN3CCOCC3)C2)nc1`: the INHIBITION is -3.87%.
As to `c1ncn(Cc2nnc(C3CCN(C4CCOCC4)CC3)n2C2CC2)n1`, the INHIBITION was -33.43%.
Turning to `COCCN(Cc1nccs1)C(=O)c1cc(-c2ccc(C)s2)n[nH]1`, the INHIBITION came out at 31.51%.
Regarding `CCN1CCN(C(=O)c2[nH]c3ccccc3c2Cl)[C@H]2CS(=O)(=O)C[C@H]21`, the INHIBITION is 25.65%.
Consider `COc1c(CNC(c2ccccc2)c2ccc(F)cc2)c(C)nn1C` (centres undefined), for which the INHIBITION was 13.67%.
For `CCNC(c1ccc(Cl)cc1)c1cccnc1` (centres undefined) the value was 8.37%; for `Cc1nc(O)c2nnn(C[C@H]3CCCN3C(=O)c3ccccc3C)c2n1`, 83.57%; for `Cc1ccc(N2C[C@H](C(=O)NCC3CC3)[C@@H]3CCO[C@@H]3C2)nn1`, -2.72%.
Take `CN(Cc1ccccc1)C(=O)Cn1nc(N2CCSCC2)ccc1=O`: the INHIBITION came to 22.88%.
Then `Fc1ccc(-c2nc(CN3CCOC(Cn4cccn4)C3)co2)cc1` (centres undefined), with -17.31%.
For the molecule `O=C1C(Nc2nccn3cnnc23)CCN1c1cccc(Cl)c1` (centres undefined), the INHIBITION is 34.89%.
On to `Cc1ccc(CN2CCC3(CCC3NS(=O)(=O)c3ccccc3)CC2)o1` (centres undefined), for which the INHIBITION is on record as 11.18%.
For `CC(C)(C)c1nnc(NCC(=O)N2CCc3sccc3C2)s1`, the INHIBITION is given as 33.83%.
Consider `CCN(Cc1ccccc1)c1ncnc2c(C)nn(CC)c12`, for which the INHIBITION is -4.77%.
On to `CN(Cc1ccco1)Cc1cnc2n1CCN(c1ncccn1)CC2`, for which the INHIBITION is given as -6.14%.
For `CCC1CN(CCC(=O)N(C)C)CCN1CCOC` (centres undefined), the INHIBITION is -7.41%.
Turning to `COCC1CN(C(=O)Cc2cccs2)Cc2c1cnn2C` (centres undefined), the INHIBITION was -41.11%.
For `CN1CC2(CCCN(Cc3nnc(-c4ccccc4)o3)CC2)OC1=O` (centres undefined) the value was -16.62%.
In the case of `CCN(C)C(=O)c1cccc(S(=O)(=O)NCCc2nc(C)cc(=O)[nH]2)c1`, the INHIBITION is recorded as 7.83%.
Consider `O=C(NCCn1ccnc1)N1CCN(Cc2cccs2)CC1`, for which the INHIBITION is -68.26%.
For `Cc1ccc(O)c(C(=O)N2CCOCC2c2c(C)nn(C)c2C)c1` (centres undefined) the value was 60.71%; for `NC(=O)CN1CCC(C(=O)NCc2nc(-c3ccc(F)cc3)cs2)CC1`, 14.19%; for `O=S(=O)(CC1CC1)c1ncc(CN2CCOCC2)n1CC1CCCO1` (centres undefined), 3.49%.
Regarding `Cc1ccc(Cn2nc(C)c3c(C(=O)O)c(Cl)c(C4CC4)nc32)cc1`, the INHIBITION turned out to be 26.11%.
With `Cc1ncsc1C(=O)N(C)Cc1ccc(Br)o1`, the INHIBITION stood at -21.99%.
For `Cc1nnc2n1CCN(Cc1csc(-c3cnn(C)c3)n1)C2` the value was 57.34%; for `Cc1cccc(S(=O)(=O)N2CSCC2C(=O)NC(C)(C)C)c1` (centres undefined), 55.18%; for `COC[C@H](C)Nc1cc(C)c2ccc(SC)cc2n1`, 45.56%.
As for `Cc1nc(CN2C[C@H]3C[C@H](C(=O)NCC4CC4)N(C)[C@H]3C2)cs1`, the INHIBITION was 55.66%.
For `CCOc1cc(C)nc(N2CCN(C(=O)c3csnn3)CC2)n1`, the INHIBITION worked out at -14.16%.
With `CSC1(CNC(=O)NCc2sccc2C)CCOCC1`, the INHIBITION turned out to be 13.58%.
`O=C(O)c1ccccc1-c1ccc(CNC(=O)C2CCOCC2)cc1`: the INHIBITION is recorded as 22.95%.
In the case of `Cc1cc2c(cc1Cl)C=CC1(CCN(C(=O)N3CCOCC3)CC1)O2`, the INHIBITION was 57.47%.
Consider `COc1cccc2c1OCC(CNC(=O)Cn1ccnc1C)C2` (centres undefined), for which the INHIBITION is given as 50.32%.
On to `COc1cc2c(cc1CN1CCn3c(CO)nnc3C1)CCC2`, for which the INHIBITION is 16.14%.
Regarding `CC(C)(C)CN1CCCC(O)(CN2CCc3[nH]ncc3C2)C1=O` (centres undefined), the INHIBITION is given as -92.69%.
Then `CCN(Cc1nc(COC)no1)C[C@]1(O)CCCN2CCCC[C@@H]21`, with 21.67%; and `Cc1cc2c(cc1C)OC1(C=C2)CCN(CC(=O)N2CCOCC2)CC1`, with 54.2%.
As to `COc1cccc(C(=O)C2CCCN(c3cc(C#N)ccn3)C2)c1` (centres undefined), the INHIBITION was -45.86%.
For the molecule `Nc1cc2c(nn1)CCN(C(=O)c1csc(-c3ccccc3)n1)C2`, the INHIBITION is on record as 29.13%.
Then `Cn1cc(C(=O)CC2CCCN2C(=O)c2ccncc2F)cn1` (centres undefined), with -5.09%; and `CC(C)(CO)CCCNC(=O)NC1(c2ccccc2F)CC1`, with -3.66%; and `O=C(O)c1ccccc1-n1cnc(CN2CCc3ccccc3C2)c1`, with 51.03%.
For `Cc1ccc(-n2nnc(C(=O)NC(C)C)c2C2CC2)cc1`, the INHIBITION came out at 82.5%.
For `Cn1ncc2c1CN(C(=O)Cc1ccccn1)CC2COCC1CC1` (centres undefined), the INHIBITION is given as -4.69%.
`CN1CCN(C(=O)c2cnn(-c3ccccc3Cl)c2)CC1`: the INHIBITION came out at -1.02%.
With `CCn1c(C)nnc1CN(C)C1CCN(Cc2nnc(C3CC3)o2)C1` (centres undefined), the INHIBITION was 12.75%.
As to `Cc1cc(N2CCN(C3CCSCC3)CC2)n2nc(C)c(C)c2n1`, the INHIBITION is 39.51%.
As for `CCC1CN(CC(=O)NCCN(CC)CC)c2ccccc2S1` (centres undefined), the INHIBITION is listed as 18.23%.
In the case of `Cc1nn(-c2ccccc2)cc1C(=O)N1CCCN2CCCC2C1` (centres undefined), the INHIBITION was 20.11%.
Consider `O=C(NC1CC1)c1ccc2ccc(N3CCN(CC4CC4)CC3)n2c1`, for which the INHIBITION stood at -36.7%.
